# Rows were chosen to be rich in hits. Some 1.5% of all compounds tested hit in one or more screens of this group.
# GLD-1 TGE inh – GLD-1/TGE RNA complex disruptors, primary screen, biochemical, fluorescence polarization | inhibition, % at 5.96 µM | purified GLD-1 + fluorescein TGE RNA | 0.44% of 320,000 active | Female germline-specific tumor suppressor gld-1 (Caenorhabditis elegans), Q17339;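 active = percent inhibition above a per-plate cutoff, the plate mean of test compounds plus 3 SD, cut at about 30% in these data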;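 also: 0% = DMSO wells with GLD-1 and probe and 100% = wells lacking GLD-1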
# eLon inh – inhibitors of E. coli Lon protease, primary screen, biochemical, fluorescence polarization; 0.42% of 360,000 active; inhibition, % at 7.94 µM; P0A9M0; purified E. coli Lon protease; in the data active = inhibition above about 13%, passing the limit was not always enough;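 also: 0% = enzyme with probe and DMSO and 100% = no enzyme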
# MEX-5 binding – MEX-5 zinc finger RNA-binding disruptors – biochemical, C. elegans, fluorescence polarization, MLPCN library, primary screen | Zinc finger protein mex-5 (Caenorhabditis elegans), Q9XUB2 | MEX-5/FITC-TCR2 RNA binding; active compounds read low | activity score (negative = inhibition of binding), % at 10 µM | 0.38% of 300,000 active | AID 1832, 2009;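 active = inhibition past about -25% in most replicates, and total fluorescence under double the plate's negative control median, limit read from the data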;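 also: 0% = DMSO and -100% = 5 µM competing unlabeled TCR2 RNA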
# Target sequence (Q9XUB2 whole entry, looked up): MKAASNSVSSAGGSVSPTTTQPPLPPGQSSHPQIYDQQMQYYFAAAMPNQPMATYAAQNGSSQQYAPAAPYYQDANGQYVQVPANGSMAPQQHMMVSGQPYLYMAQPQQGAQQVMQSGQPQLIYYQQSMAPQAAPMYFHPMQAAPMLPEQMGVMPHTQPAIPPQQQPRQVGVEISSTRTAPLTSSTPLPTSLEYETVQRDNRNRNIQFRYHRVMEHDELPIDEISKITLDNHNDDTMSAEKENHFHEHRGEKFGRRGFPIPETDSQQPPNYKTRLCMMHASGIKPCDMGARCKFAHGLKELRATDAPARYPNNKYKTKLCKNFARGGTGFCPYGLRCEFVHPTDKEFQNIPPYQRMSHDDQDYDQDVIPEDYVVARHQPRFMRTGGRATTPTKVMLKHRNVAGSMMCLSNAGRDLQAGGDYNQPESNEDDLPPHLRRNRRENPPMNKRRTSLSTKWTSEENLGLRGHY
# Bcl-xL primary – inhibitors of human Bcl-xL, primary screen, biochemical, fluorescence polarization, HTS; GST-Bcl-xL / FITC-Bim BH3 peptide fluorescence polarization; 0.7% of 320,000 active; inhibition, % at 10.9 µM; AID 2129, 2009;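 active = inhibition above the mean of all tested compounds plus 3 SD, cutoff set per campaign, cut at about 30% in these data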;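 also: 0% = DMSO wells and 100% = unlabeled Bim-BH3 peptide competitor; inhibitors lower millipolarization by displacing the labeled peptide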
# EBV gp42 block – Epstein-Barr virus gp42 inhibitors, primary screen, biochemical, uHTS, fluorescence polarization; Glycoprotein 42 (Epstein-Barr virus (strain AG876)), Q1HVG2; Fluorescence polarization binding assay, mP read-out; inhibition, % (tested at 21.74 µM); 0.42% of 220,000 active; in the data active = inhibition above about 50%
# MCL1 BIM primary – inhibitors of MCL1 binding to BIM-BH3, primary screen, biochemical, fluorescence polarization; Induced myeloid leukemia cell differentiation protein Mcl-1 (Homo sapiens), Q07820; GST-MCL1 / FITC-Bim-BH3 fluorescence polarization; inhibition, % at 10.9 µM; 0.68% of 320,000 active; AID 2057, 2009;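 active = inhibition above the mean inhibition of all tested compounds plus 3 SD, set per campaign, cut at about 40% in these data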;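 also: 0% = DMSO wells and 100% = unlabeled Bim-BH3 peptide control; higher means more loss of mP so more displacement of Bim peptide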
# E coli Lon conf – E. coli Lon protease inhibitor retest, confirmation, biochemical, fluorescence polarization. purified E. coli Lon. shares compounds with eLon inh. inhibition, % at 7.94 µM. 31% of 1,400 active; in the data active = inhibition above about 16%;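 also: 0% = enzyme with probe and DMSO and 100% = no enzyme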
# The depositor's hits bear a star; ? = inconclusive; . = not tested or not shown; + = active, no number.
SMILES,GLD-1 TGE inh,eLon inh,MEX-5 binding,Bcl-xL primary,EBV gp42 block,MCL1 BIM primary,E coli Lon conf
COc1ccccc1N1CCN(Cc2ccc(O)c3ncccc23)CC1,1,15*,1,0,-15,2,12
CCCN1C(=O)c2cccc3c(N4CCCCC4)ccc(c23)C1=O,35*,74*,-135*,43*,80*,35,-23
O=C(O)/C=C\C(=O)NC1CCCCC1,4,28*,-2,1,-3,1,8
COc1ccc(O)c(C(=O)c2cnn(-c3ccc(Cl)cc3)c2)c1,2,-9,-1,2,.,3,.
CCSc1nc2sc3c(c2c(=O)[nH]1)CC(C)(CC)OC3 (configuration not stated),6,12,0,3,0,6,.
COc1ccccc1N(CC(=O)N1CCN(c2ccccc2)CC1)S(=O)(=O)c1ccc(C)cc1,3,4,0,6,.,4,.
COc1ccc(C(=O)n2nnc3ccccc32)cc1OC,-8,-2,.,-4,-1,1,.
Clc1cccc(-c2nc3ccc(Cl)cn3c2Cc2ccsc2)c1,.,20*,.,.,.,.,113*
CC(=O)[C@@]1(O)Cc2c(O)c3c(c(O)c2[C@H](O[C@H]2C[C@H](N)[C@H](O)[C@H](C)O2)C1)C(=O)c1ccccc1C3=O,.,+,.,.,.,.,+
COC(=O)c1c(C(=O)OC)c2n(c1C)Cc1ccccc1C2,13,123*,?,12,1,15,-36
CC1CC(=O)c2cnc(NCC3CCCO3)nc2C1 (configuration not stated),15,16*,-3,14,-9,18,-1
O=C(NNC(=O)C1COc2ccccc2O1)c1ccccc1O (configuration not stated),.,-3,.,.,.,.,.
CCCc1ccc2oc(C(=O)NCCc3cnn(C)c3)c(C)c2c1,7,19*,-3,4,.,3,-3
Cc1ccc(-c2nc(N=Nc3ccc(O)cc3)n[nH]2)cc1,-5,-21,-5,3,-14,0,.
COc1ccc(C=NOCC(=O)OCC(=O)Nc2ccc(OC)cc2)cc1,2,50*,.,.,.,.,21*
O=C(Cc1cccc2ccccc12)Nc1nc2ccccc2[nH]1,7,65*,-2,-1,-17,0,3
CCn1c(SCC(=O)NCCOC)nc2sc(C)c(C)c2c1=O,.,.,-1,.,-9,.,.
CCN1/C(=C\C(=S)Nc2ccccc2)Sc2ccccc21,-15,-3,0,15,10,17,.
CC1(COS(N)(=O)=O)CCCCC1,-1,1,-1,-4,.,-1,.
COc1ccc(N2C(=O)C3CCCN3C2c2ccccc2)cc1 (configuration not stated),4,16*,0,1,-9,5,-8
CN(CCOc1ccc(Cl)cc1)C(=O)c1cc(-c2ccco2)nc2ccccc12,-1,-16,2,5,.,3,.
Fc1ccc(CN2CC[C@H]3C=CCc4cccc(c43)C2)cc1,0,30*,.,9,.,11,-9
C[C@@H]1CCCCO[C@@H](CN(C)S(=O)(=O)c2ccccc2)[C@@H](C)CN([C@H](C)CO)C(=O)c2cc(N(C)C)ccc2O1,.,-7,.,.,.,.,.
CC(=O)C1=C(O)C(=O)N(c2ccc(Br)cc2)C1c1ccc(Br)cc1 (configuration not stated),6,30*,-1,2,.,-2,-7
COc1ccc(CCN2CC(C(=O)N3CCCCCC3)CCC2=O)cc1 (configuration not stated),8,1,1,5,.,9,.
SMILES,GLD-1 TGE inh,eLon inh,MEX-5 binding,Bcl-xL primary,EBV gp42 block,MCL1 BIM primary,E coli Lon conf
CC(Oc1ccc2c3c(c(=O)oc2c1)CCCC3)C(=O)NCc1cccnc1 (configuration not stated),3,6,-2,3,.,-4,.
O=C(Nc1ccccc1)c1ccc(-c2ccc([N+](=O)[O-])cc2)o1,2,30*,3,-3,.,-8,-5
CCN(CC)c1ccc(/C=N/NC(=O)c2cccc(S(=O)(=O)Nc3ccccc3OC)c2)cc1,3,4,2,-1,-63,4,.
Fc1ccc(-c2ccnc3nc(N4CCN(c5ccccc5)CC4)nn23)cc1,11,-1,0,7,-3,10,.
O=C(NC(=S)Nc1ccc2c(c1)OCCO2)c1ccccc1F,-2,36*,-1,6,-3,3,-3
COc1ccc(C(=O)CSc2ncn[nH]2)cc1OC,4,21*,3,0,-12,6,-10
C[C@H]1CN([C@@H](C)CO)C(=O)CCCn2nncc2CO[C@@H]1CN(C)Cc1ccccc1C(F)(F)F,.,-5,.,.,.,.,.
COc1cc(NC(C)CCCNC(C)C)c2ncccc2c1OC (configuration not stated),.,30*,.,.,.,.,14
Cc1ccc(-c2ccccc2)n1-c1ccc(C(=O)O)cc1,3,-4,-3,9,6,10,.
CC1(C(=O)Nc2cccc(NS(C)(=O)=O)c2)CCN1CCc1ccccc1 (configuration not stated),.,-10,.,.,.,.,.
Cc1ccc(/C=C/S(=O)(=O)NCC(=O)OCC(=O)Nc2c(F)cccc2F)cc1,-3,10,2,-15,.,-20,.
COc1ccc(C2C=C(c3ccc(C)c(C)c3)Nc3ncnn32)c(OC)c1OC (configuration not stated),10,11,3,5,0,0,.
CCCc1cc(=O)oc2c(CN3CCCC3)c(O)c(Cl)cc12,2,22*,-1,3,.,0,-13
COc1cccc2c1C(=O)c1c(O)c3c(c(O)c1C2=O)C[C@@](O)(C(=O)CO)C[C@@H]3OC1CC(N)C(O)C(C)O1 (some centres not stated),.,+,.,.,.,.,+
COCC(=O)N1CCC2CC1c1c(-c3ccc(C(F)(F)F)cc3)cccc12 (configuration not stated),.,2,.,.,.,.,.
S=c1[nH]nc(-c2ccccn2)n1/N=C/c1ccc(Cl)cc1,-8,18*,2,-26,-12,-28,-2
O=C(CSc1nnc(CNC(=O)c2ccccc2)o1)NCc1ccccc1Cl,-3,-4,3,4,.,5,.
O=C(NNc1ccccn1)C(=O)NNS(=O)(=O)c1ccc(Cl)cc1,0,2,-10,-5,-22,-9,.
CC1CCCCC1NC(=O)c1cccc(NC2=NC3CS(=O)(=O)CC3S2)c1 (configuration not stated),0,-4,-2,3,.,8,.
